In PubChem BioAssay (Tox21):
Results filed as inconclusive are left out. Active and inactive are the calls of the source. Unless noted, the call rests on the fitted dose curve; in most records, active means well fitted curve in the direction sought with a large enough effect in the repeat runs; inconclusive means weak or mixed curves; inactive means no such curve, though single readings can be large; an effect the other way counts as inactive or inconclusive.

Columns and labels:
[1] = qHTS assay to identify small molecule agonists of the androgen receptor (AR) signaling pathway in the presence of an antagonist - cell viability counter screen (AID 1259379); further: nearly all actives have a fitted effect of over 25% in size; further: potency means the concentration at half of the fitted maximal effect
How it was run: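 Cytotoxicity is assessed by CellTiter-Fluor in MDA-kb2 cells carrying an MMTV-driven luciferase reporter. Cells receive 3.0uM nilutamide plus compounds at 15 concentrations and incubate 16 hr at 37C without CO2 before fluorescence reading.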

[2] = qHTS assay to identify small molecule agonists of the estrogen receptor beta (ER-beta) signaling pathway - cell viability counter screen (AID 1259380); further: nearly all actives have a fitted effect of over 30% in size; further: potency means the concentration at half of the fitted maximal effect
How it was run: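 Cytotoxicity is measured in parallel with the reporter screen: after 16 hr compound exposure at 37C and a 2 hr LiveBLAzer step, CellTiter-Glo is added to the same ER-beta-UAS-bla HEK293T wells and luminescence read after 30 min.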

[3] = qHTS assay to identify small molecule antagonists of the estrogen receptor beta (ER-beta) signaling pathway - cell viability counter screen (AID 1259382); further: nearly all actives have a fitted effect of over 55% in size; further: potency means the concentration at half of the fitted maximal effect
How it was run: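 Cytotoxicity counter screen multiplexed with the beta-lactamase antagonist assay: GripTite HEK293T ER-beta-bla cells were treated 16 hr with test chemicals in the presence of 1nM 17-beta-estradiol, and viability was measured by CellTiter-Glo.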

[4] = target: Estrogen receptor (Homo sapiens) (UniProt P03372); assay: qHTS assay to identify small molecule agonists of the estrogen receptor alpha (ER-alpha) signaling pathway in the presence of an antagonist (AID 1259383; calls by dose curve; further: top concentration of the series differs between compounds; nearly all actives have a fitted effect of over 15% in size)
How it was run: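 Agonist-mode confirmation in the presence of the ER antagonist ICI-182,780 at 10.0nM final. Breast-derived VM7Luc4E2 reporter cells were exposed to compounds for 22hr, and ERE-driven luciferase was quantified by luminescence.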

[5] = qHTS assay to identify small molecule agonists or antagonists of the thyroid stimulating hormone receptor (TSHR) signaling pathway - wild type cell line counter screen (AID 1259384; calls by dose curve)
How it was run: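 Counter screen in untransfected Hek293: compounds (15-point titration, triplicate) plus phosphodiesterase inhibitor Ro20-1724 added after 18 h plating; 30 min RT. Intracellular cAMP via competitive d2/cryptate immunoassay, 1 h incubation.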

[6] = target: Thyrotropin receptor (Homo sapiens) (UniProt P16473); assay: qHTS assay to identify small molecule antagonists of the thyroid stimulating hormone receptor (TSHR) signaling pathway (AID 1259385; calls by dose curve; further: nearly all actives have a fitted effect of over 20% in size)
How it was run: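 Antagonist mode: compound-treated TSHR-expressing HEK293 cells were stimulated with 1.5 ng/mL TSH (final) in presence of Ro20-1724 for 30 min at RT. HTRF cAMP detection after 1 h; each compound tested at 15 concentrations, triplicate.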

[7] = qHTS assay to identify small molecule agonists of the estrogen receptor alpha (ER-alpha) signaling pathway in the presence of an antagonist - cell viability counter screen (AID 1259386);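 further: series mostly up to about 92 µM; cells exposed to compounds for 22 h at 37 °C before the viability read; nearly all actives have a fitted effect of over 30% in size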
How it was run: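 Cytotoxicity was measured in parallel with the ERE-luciferase agonist screen, in the same wells. The cells were VM7Luc4E2, which endogenously express ER-alpha, and treatment was with compounds plus 10.0nM ICI-182,780 for 22hr.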

[8] = target: Progesterone receptor (Homo sapiens) (UniProt P06401); assay: qHTS assay to identify small molecule agonists of the progesterone receptor (PR) signaling pathway (AID 1346784; calls by dose curve; further: nearly all actives have a fitted effect of over 30% in size)
How it was run: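 HEK 293T PR-UAS-bla reporter cells, 2% charcoal-stripped FBS; 6 hr settle at 37C/5% CO2, compound (DMSO) 16 hr, LiveBLAzer B/G FRET substrate 2 hr RT, fluorescence intensity read.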

[9] = target: Progesterone receptor (Homo sapiens) (UniProt P06401); assay: qHTS assay to identify small molecule antagonists of the progesterone receptor (PR) signaling pathway (AID 1346795; active means well fitted inhibition curve with a large enough effect in the signal ratio in the repeat runs, not every such curve was filed as active; the % refers to the signal ratio; further: potency means the concentration at half of the fitted maximal effect)
How it was run: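 Beta-lactamase reporter, HEK293T PR-UAS-bla line; 2% charcoal-stripped FBS; 6 hr pre-incubation, 37C/5% CO2. Compound + R5020 1 nM final, 16 hr. LiveBLAzer B/G FRET substrate, 2 hr RT; fluorescence intensity read.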

[10] = qHTS assay to identify small molecule antagonists of the progesterone receptor (PR) signaling pathway - cell viability counter screen (AID 1346798); further: nearly all actives have a fitted effect of over 50% in size; further: potency means the concentration at half of the fitted maximal effect
How it was run: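 Luminescence readout (CellTiter-Glo, 30 min, RT) of viability in PR-UAS-bla HEK293T cells exposed to compound and R5020 agonist for 16 hr at 37C, 5% CO2; run in the same wells as the beta-lactamase reporter read.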

[11] = qHTS assay to identify small molecule agonists of the progesterone receptor (PR) signaling pathway - cell viability counter screen (AID 1346799; calls by dose curve; further: nearly all actives have a fitted effect of over 45% in size; further: potency means the concentration at half of the fitted maximal effect)
How it was run: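 HEK293T PR-UAS-bla, 3,000 cells/well, 2% charcoal-stripped FBS; 6 h settle, compound 16 h at 37C/5% CO2; LiveBLAzer 2 h RT, then CellTiter-Glo 30 min RT, luminescence read.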

[12] = qHTS assay to identify small molecule antagonists of the TGF-beta/Smad signaling pathway - cell viability counter screen (AID 1346824); further: nearly all actives have a fitted effect of over 50% in size
How it was run: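 Cytotoxicity counter-screen run in the same wells as the beta-lactamase Smad reporter read: CellTiter-Glo luminescence after 30 min at room temperature. HEK 293T SBE-bla cells had 5 hr compound exposure at 37 C with TGF-beta1 (0.25 ng/mL stock).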

[13] = qHTS assay to identify small molecule agonists of the TGF-beta/Smad signaling pathway - cell viability counter screen (AID 1346829); further: top concentration of the series differs between compounds; nearly all actives have a fitted effect of over 45% in size
How it was run: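 After overnight seating at 37 C and 5% CO2, reporter cells got compounds for 5 hr and FRET substrate for 2 hr; cell viability then came from CellTiter-Glo luminescence.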

[14] = qHTS assay to identify small molecule agonists of the TGF-beta/Smad signaling pathway (AID 1346859; active means well fitted activation curve with a large enough effect in the signal ratio in the repeat runs, not every such curve was filed as active; the % refers to the signal ratio; further: series mostly up to about 77 µM)
How it was run: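 Read-out: fluorescence at 460 and 530 nm (405 nm excitation) after a 2 hr room-temperature incubation with beta-lactamase FRET substrate. SBE-bla HEK 293T cells had been treated with test compounds for 5 hr at 37 C.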

[15] = Caspase-3/7 induction in HepG2 cells by small molecules, qHTS assay (AID 1346978); further: nearly all actives have a fitted effect of over 15% in size
How it was run: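 Caspase-3/7 induction was measured by Caspase-Glo 3/7 luminescence (30 min, room temperature) after a 17 hr compound exposure of wild-type HepG2 cells seeded at 2,000 per well and pre-incubated 5 hr.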

[16] = target: Androgen receptor (Homo sapiens) (UniProt P10275); assay: qHTS assay to identify small molecule agonists of the androgen receptor (AR) signaling pathway in the presence of an antagonist (AID 1259381; calls by dose curve; further: nearly all actives have a fitted effect of over 15% in size)
How it was run: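 Agonist-mode confirmation screen: human MDA-kb2 cells stably expressing luciferase under an MMTV promoter bearing AR and GR response elements, co-treated with 3.0uM nilutamide (final). Luminescence measured after 16hr compound incubation.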

[17] = target: Thyrotropin-releasing hormone receptor (Homo sapiens) (UniProt P34981); assay: qHTS assay to identify small molecule antagonists of the thyrotropin-releasing hormone receptor (TRHR) signaling pathway (AID 1346877; active means well fitted inhibition curve with a large enough effect in the repeat runs, not every such curve was filed as active; further: series mostly up to about 51 µM)
How it was run: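 Antagonism is measured as suppression of the calcium response to 1 nM TRH in TRHR-HEK293 cells that have been dye-loaded for 2 h at 37 °C after overnight plating. Each compound is tested at 15 concentrations in triplicate.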

[18] = target: Thyrotropin-releasing hormone receptor (Homo sapiens) (UniProt P34981); assay: qHTS assay to identify small molecule agonists of the thyrotropin-releasing hormone receptor (TRHR) signaling pathway (AID 1346891; calls by dose curve;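 further: HEK293 cells expressing TRHR with calcium dye readout; series mostly up to about 58 µM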)
How it was run: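 HEK293/TRHR cells, 1500 per well, 18 h 37 °C; Ca dye 2 h 37 °C; pin-tool compound addition (agonist mode); kinetic fluorescence 3 min, 1 s reads; 15 concentrations, triplicate.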

[19] = Human pregnane X receptor (PXR) small molecule agonists, qHTS cell viability counter screen (AID 1346977); further: nearly all actives have a fitted effect of over 50% in size; further: potency means the concentration at half of the fitted maximal effect
How it was run: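 Fluorescence read-out (CellTiter-Fluor) of viability in PXR-Luc HepG2 cells, multiplexed with the luciferase agonist read. Compounds in DMSO added after 5hr plating; 24hr total exposure at 37C, 5% CO2.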

Measured: Potency

Thyrotropin-releasing hormone receptor (Homo sapiens), sequence (P34981 whole entry, looked up): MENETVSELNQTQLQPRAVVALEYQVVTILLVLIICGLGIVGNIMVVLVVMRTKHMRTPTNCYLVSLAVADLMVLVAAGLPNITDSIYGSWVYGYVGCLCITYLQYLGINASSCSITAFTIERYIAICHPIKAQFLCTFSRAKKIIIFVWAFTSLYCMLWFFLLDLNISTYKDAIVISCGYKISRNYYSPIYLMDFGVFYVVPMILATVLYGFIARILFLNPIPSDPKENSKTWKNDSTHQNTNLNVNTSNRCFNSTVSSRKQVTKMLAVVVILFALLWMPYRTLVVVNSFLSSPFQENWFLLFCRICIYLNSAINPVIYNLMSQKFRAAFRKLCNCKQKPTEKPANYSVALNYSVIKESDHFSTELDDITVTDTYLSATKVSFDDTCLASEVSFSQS
Progesterone receptor (Homo sapiens), sequence (P06401 whole entry, looked up): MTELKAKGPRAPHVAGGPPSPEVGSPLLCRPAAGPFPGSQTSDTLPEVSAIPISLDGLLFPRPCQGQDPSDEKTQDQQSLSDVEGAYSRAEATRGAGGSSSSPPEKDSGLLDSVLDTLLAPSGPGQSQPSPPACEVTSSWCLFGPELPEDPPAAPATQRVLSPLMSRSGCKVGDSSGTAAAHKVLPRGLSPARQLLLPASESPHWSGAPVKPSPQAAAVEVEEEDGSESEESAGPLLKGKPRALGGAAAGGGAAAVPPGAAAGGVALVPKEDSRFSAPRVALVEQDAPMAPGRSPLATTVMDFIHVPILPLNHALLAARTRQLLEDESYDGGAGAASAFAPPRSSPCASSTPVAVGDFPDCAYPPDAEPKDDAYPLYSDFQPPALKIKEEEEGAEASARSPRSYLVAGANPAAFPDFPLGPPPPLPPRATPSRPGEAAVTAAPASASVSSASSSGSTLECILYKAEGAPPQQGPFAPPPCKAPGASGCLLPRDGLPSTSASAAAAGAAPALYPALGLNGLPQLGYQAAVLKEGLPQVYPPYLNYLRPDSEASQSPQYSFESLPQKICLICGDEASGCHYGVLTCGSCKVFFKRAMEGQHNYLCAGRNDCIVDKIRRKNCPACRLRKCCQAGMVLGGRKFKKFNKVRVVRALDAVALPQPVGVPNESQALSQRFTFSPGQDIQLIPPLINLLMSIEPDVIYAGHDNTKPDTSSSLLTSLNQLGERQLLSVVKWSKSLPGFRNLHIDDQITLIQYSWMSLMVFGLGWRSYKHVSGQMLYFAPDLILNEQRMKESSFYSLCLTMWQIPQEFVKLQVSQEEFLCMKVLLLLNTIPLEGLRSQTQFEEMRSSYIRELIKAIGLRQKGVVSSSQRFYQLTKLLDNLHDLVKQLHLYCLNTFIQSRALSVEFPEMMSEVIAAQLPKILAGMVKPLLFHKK
Estrogen receptor (Homo sapiens), sequence (P03372 whole entry, looked up): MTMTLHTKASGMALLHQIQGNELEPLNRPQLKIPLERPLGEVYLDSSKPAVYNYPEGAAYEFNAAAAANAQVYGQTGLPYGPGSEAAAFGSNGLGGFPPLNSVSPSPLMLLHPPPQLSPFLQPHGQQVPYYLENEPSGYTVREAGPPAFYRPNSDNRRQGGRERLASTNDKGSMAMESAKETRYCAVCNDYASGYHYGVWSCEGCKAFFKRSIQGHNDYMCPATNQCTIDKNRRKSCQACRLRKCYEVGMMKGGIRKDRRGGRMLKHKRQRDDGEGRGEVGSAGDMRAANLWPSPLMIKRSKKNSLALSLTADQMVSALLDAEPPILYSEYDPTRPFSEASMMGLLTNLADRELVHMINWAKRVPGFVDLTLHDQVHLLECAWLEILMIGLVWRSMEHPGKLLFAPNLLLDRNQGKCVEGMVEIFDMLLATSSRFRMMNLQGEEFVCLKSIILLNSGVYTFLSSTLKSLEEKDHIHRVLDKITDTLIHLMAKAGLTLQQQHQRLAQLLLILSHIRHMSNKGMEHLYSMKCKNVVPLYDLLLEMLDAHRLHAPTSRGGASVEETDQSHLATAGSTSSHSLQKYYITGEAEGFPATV
Thyrotropin receptor (Homo sapiens), sequence (P16473 whole entry, looked up): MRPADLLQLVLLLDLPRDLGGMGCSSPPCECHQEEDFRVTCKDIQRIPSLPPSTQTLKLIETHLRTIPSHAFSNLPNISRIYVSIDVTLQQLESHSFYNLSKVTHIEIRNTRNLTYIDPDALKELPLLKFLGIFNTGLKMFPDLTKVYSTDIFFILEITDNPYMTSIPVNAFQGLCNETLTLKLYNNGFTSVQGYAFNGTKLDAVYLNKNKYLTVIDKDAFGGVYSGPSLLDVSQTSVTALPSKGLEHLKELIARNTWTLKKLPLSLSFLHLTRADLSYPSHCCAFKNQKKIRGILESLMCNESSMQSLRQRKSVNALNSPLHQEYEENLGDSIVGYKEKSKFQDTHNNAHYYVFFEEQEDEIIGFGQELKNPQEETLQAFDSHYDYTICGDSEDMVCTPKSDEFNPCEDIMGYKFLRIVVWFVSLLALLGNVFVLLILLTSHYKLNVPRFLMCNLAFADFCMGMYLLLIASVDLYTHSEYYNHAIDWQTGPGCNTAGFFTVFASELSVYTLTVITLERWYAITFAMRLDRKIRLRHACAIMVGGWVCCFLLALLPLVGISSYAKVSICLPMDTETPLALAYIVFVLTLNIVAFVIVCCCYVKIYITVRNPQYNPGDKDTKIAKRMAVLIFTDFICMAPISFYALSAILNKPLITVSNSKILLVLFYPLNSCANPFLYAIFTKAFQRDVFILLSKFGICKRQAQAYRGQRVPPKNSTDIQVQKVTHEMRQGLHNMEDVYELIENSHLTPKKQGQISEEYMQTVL
Androgen receptor (Homo sapiens), sequence (P10275 whole entry, looked up): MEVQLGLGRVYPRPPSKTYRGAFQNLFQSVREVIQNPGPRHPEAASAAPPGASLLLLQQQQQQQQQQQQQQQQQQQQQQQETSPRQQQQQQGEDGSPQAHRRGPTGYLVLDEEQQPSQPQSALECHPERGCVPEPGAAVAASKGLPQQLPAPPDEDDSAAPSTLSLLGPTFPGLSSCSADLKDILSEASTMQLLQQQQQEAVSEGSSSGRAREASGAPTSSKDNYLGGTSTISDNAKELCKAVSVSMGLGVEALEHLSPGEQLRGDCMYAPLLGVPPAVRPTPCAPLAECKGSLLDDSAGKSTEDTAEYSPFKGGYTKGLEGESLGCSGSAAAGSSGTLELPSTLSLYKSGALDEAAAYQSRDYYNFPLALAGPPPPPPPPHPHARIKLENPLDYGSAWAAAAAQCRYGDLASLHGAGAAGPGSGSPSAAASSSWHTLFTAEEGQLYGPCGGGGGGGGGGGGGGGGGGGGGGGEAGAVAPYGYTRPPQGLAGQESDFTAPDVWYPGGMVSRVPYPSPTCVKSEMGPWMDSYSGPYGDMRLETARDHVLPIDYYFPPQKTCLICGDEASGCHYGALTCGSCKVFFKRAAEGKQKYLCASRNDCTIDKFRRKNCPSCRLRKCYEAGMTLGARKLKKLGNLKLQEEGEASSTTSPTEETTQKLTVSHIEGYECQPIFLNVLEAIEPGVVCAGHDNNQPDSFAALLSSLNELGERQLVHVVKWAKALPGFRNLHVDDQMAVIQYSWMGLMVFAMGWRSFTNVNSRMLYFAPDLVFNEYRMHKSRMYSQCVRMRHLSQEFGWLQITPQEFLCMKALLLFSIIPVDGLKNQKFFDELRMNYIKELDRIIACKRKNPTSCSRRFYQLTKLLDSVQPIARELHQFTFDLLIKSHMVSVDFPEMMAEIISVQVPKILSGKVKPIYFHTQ

CCCCCCCCCCCCCc1ccccc1
not listed: [16] | [17] | [18] | [19]
inactive: all other assays above

COc1cc(C=C2CCC/C(=C\c3ccc(O)c(OC)c3)C2=O)ccc1O
active: [1] 26.6 µM | [2] 33.5 µM | [9] 6.68 µM | [19] 29.8 µM
inactive: [16] | [4] | [5] | [12] | [13] | [14] | [17] | [18]

CCCCCCCC(OC)OC
not listed: [7] | [17]
inactive: all other assays above

Cc1ccc(CCn2c3c(c4cc(Cl)ccc42)CN(C)CC3)cn1
active: [2] 26.6 µM | [3] 26.6 µM | [10] 26.6 µM | [11] 21.1 µM
not listed: [16] | [17] | [19]
inactive: all other assays above
